SKKanGAS inh: blocks kanamycin growth of S. pyogenes SKKanGAS strain; BacTiter-Glo, 6 h; inhibition, % at 7.5 µM; 300,000 compounds, 1.3% hits; AID 1662;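 active = mean replicate score, as percent of positive control median, at least 50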;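 also: strain carries kanamycin resistance gene driven by streptokinase promoter and grows in 40 µg/ml kanamycin; loss of luminescence reflects streptokinase promoter inhibition or plain growth inhibition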
tim10-1 inh: growth inhibitors of tim10-1 mutant yeast. S. cerevisiae tim10-1 ts strain growth, BacTiter-Glo, 24 h. inhibition, % at 20 µM. 330,000 compounds, 2.2% hits;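 active = inhibition of at least 40%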;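 also: mutant grown at 25 °C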
EBI2 antag: EBI2 (human) antagonism; P32249; EBI2 beta-arrestin recruitment, luminescence, 7a,25-OHC stimulated; inhibition, % at 5 µM; 360,000 compounds, 0.81% hits; in the data active = inhibition above about 38%;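 also: enzyme fragment complementation signal reports receptor beta-arrestin coupling in cells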
Target sequence (P32249 whole entry, looked up, the tested form may be a part): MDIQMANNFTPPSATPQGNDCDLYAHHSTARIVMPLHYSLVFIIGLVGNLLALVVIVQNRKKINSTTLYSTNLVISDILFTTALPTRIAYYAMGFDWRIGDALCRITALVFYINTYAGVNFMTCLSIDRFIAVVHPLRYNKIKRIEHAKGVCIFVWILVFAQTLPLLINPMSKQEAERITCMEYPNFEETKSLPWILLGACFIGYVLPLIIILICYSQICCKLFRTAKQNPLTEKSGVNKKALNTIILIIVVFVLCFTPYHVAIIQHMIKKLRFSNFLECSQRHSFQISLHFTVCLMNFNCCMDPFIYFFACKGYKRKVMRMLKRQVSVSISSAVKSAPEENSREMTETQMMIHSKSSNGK
PfHsp90 yeast 2: growth inhibition of yeast expressing Plasmodium Hsp90 | S. cerevisiae expressing PfHsp90, BacTiter-Glo ATP, 48 h; yeast lacking PDR1 and PDR3 efflux regulators | inhibition, % at 9.4 µM | 310,000 compounds, 0.32% hits | AID 504621;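 active = every replicate shows inhibition above about 80%, whatever the replicate mean, limit read from the data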
TIM10 inh: growth inhibitors of TIM10 yeast strain; S. cerevisiae TIM10 strain growth, BacTiter-Glo luminescence, 24 h; inhibition, % at 10 µM; 330,000 compounds, 1.4% hits; AID 463195;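 active = inhibition of 40% or more at the single tested concentration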;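 also: wild-type TIM10 isogenic control strain grown at permissive 25 °C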
tim23-1 inh: inhibits growth of tim23-1 mutant yeast. 330,000 compounds, 1.3% hits. inhibition, % at 20 µM. AID 463212. S. cerevisiae tim23-1 growth, BacTiter-Glo luminescence, 24 h;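 active = growth inhibition of the mutant yeast at or above 50%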;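 also: temperature-sensitive mutant grown at 25 °C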
tim10-1 conf: tim10-1 yeast growth inhibition, confirmed | shares compounds with tim10-1 inh | S. cerevisiae tim10-1 ts strain growth, BacTiter-Glo, 24 h | inhibition, % at 20 µM | 7,400 compounds, 56% hits | AID 463213;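 active = inhibition of yeast growth at or above a set limit in either of two repeat tests at 20 µM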;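 also: tim10-1 mutant grown at permissive 25 °C to find synthetic lethal compounds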
Numbers stand for hits; - = inactive; ? = inconclusive; . = not tested or not shown. Most compounds without a hit are left out; they make up all but 4.7% or so of the library.

SMILES	SKKanGAS inh	tim10-1 inh	EBI2 antag	PfHsp90 yeast 2	TIM10 inh	tim23-1 inh	tim10-1 conf
COCCNC(=O)C(c1ccc(C)o1)N(C(=O)Cn1nnc2ccccc21)c1ccccc1 (centres undefined)	-	-	-	-	-	-	.
O=C1CC(=C2c3ccccc3-c3ccccc32)C(=O)N1CCN1CCN(c2cccc(Cl)c2)CC1	-	40.8	-	-	-	-	-
CCN(C(=O)CSc1nnc(C)n1-c1ccccc1)C1CCS(=O)(=O)C1 (centres undefined)	-	-	-	-	-	-	.
CN(C)CCNc1ncnc2c1ncn2[C@H]1CN(Cc2ccc3c(c2)OCO3)C[C@@H](CO)O1	.	.	-	.	.	.	.
O=C(ON=C1CCN(S(=O)(=O)c2ccccc2)CC1)c1ccccc1	-	57.8	-	.	-	-	55.7
CCOC(=O)CC(=O)CSc1nc2cc(C)ccc2cc1C	-	44	-	-	-	-	-
CC(C)n1c(O)c(N=NC(=O)C2COc3ccccc3O2)c2ccccc21 (centres undefined)	-	48	-	-	-	-	-
CCN(Cc1ccccc1)C(=O)Cn1c(=O)n(CC(=O)N2CCCCC2)c(=O)c2sccc21	-	-	-	-	-	-	.
S=C(Nc1ccc(Cl)cc1)N(CCCN1CCOCC1)Cc1cccs1	-	41	-	-	-	-	-
COc1ccccc1N=Cc1nc(-c2ccccc2)oc1OC(C)=O	-	52.1	-	-	-	-	-
CCC/C=C/c1ccc(CN2C(CC(C)C)C(=O)N(Cc3cn(Cc4ccco4)nn3)CCS2(=O)=O)cc1 (centres undefined)	.	.	-	.	.	.	.
COc1ccccc1/C=C/C(=O)OCC(=O)Nc1c(C)nn(-c2ccccc2)c1C	.	45	-	.	-	-	-
Cc1ccc(-n2c(O)c(C=Nc3ccccc3-c3n[nH]c(=S)[nH]c3=O)c3ccccc3c2=O)cc1C	?	-	-	-	-	-	.
Cc1cc(=O)[nH]c(SCC(=O)Nc2ccc(F)c([N+](=O)[O-])c2)n1	-	-	-	.	-	-	.
COc1cccc(-c2nn3c(-c4ccccn4)nnc3s2)c1	-	58	-	.	-	-	54
CCOC(=O)c1c(C2COc3ccccc3O2)csc1N (centres undefined)	-	45	-	-	-	-	-
COc1ccc(N2C(=O)CC(N3CCC(O)(c4cccc(C(F)(F)F)c4)CC3)C2=O)cc1 (centres undefined)	-	43	-	-	-	-	33
COc1ccc(C(=O)/C=C/c2ccsc2)cc1CSCC(=O)O	-	-	-	-	-	-	.
C=CCOc1ccccc1/C=c1\sc2nc(=O)c(C)nn2c1=O	.	45	-	-	-	-	50
Cc1ccc(NC(=S)/N=C(\N)Nc2nc(C)c3cc(C)ccc3n2)c(C)c1	-	50.4	-	-	-	-	37.3
COC(=O)c1sc(-c2ccc(Cl)cc2)cc1NC(=O)c1ccccc1C(=O)O	-	-	-	-	-	-	.
Cc1cc(C(=O)N/N=C/c2ccc([N+](=O)[O-])cc2)c2ccccc2n1	-	-	-	-	-	-	.
CCC(C)NS(=O)(=O)c1ccc(NC(=O)c2ccc([N+](=O)[O-])cc2Cl)cc1 (centres undefined)	-	46	-	-	-	-	31
COc1ccccc1CCNC(=O)Cc1cccs1	-	-	-	-	-	-	.
Cc1c(C(=O)N2CCC(C)CC2)oc2ccc3c(c12)C(O)CC1(CCCCC1)O3 (centres undefined)	-	49	-	-	-	-	-
SMILES	SKKanGAS inh	tim10-1 inh	EBI2 antag	PfHsp90 yeast 2	TIM10 inh	tim23-1 inh	tim10-1 conf
COc1ccccc1NC(=S)NCCc1ccc(F)cc1	-	48.1	-	-	-	-	-
CC(C)NCC(O)COc1ccc(Br)cc1 (centres undefined)	-	-	-	-	-	-	.
CCOc1cc(/C=C2\C(=O)N(c3ccc(C(N)=O)cc3)N=C2C)ccc1OC(=O)c1cccs1	-	-	-	-	-	-	.
O=C1/C(=C/c2ccncc2)SC(=S)N1Cc1ccccc1	-	-	-	-	-	-	.
CCCOc1cccc(-c2cc(-c3n[nH]c(=S)n3CC)c3ccccc3n2)c1	-	43.4	-	-	-	-	32.2
O=Nc1c(O)[nH]c2ccc(Cl)cc12	-	-	-	-	-	-	.
CN1CCN(/N=C/c2ccc(N(C)c3ccccc3)cc2)CC1	-	-	-	-	-	-	.
COc1ccc(/C=C/C(=O)c2nc3ccccc3n2CC(=O)c2ccc(OC)cc2)cc1	-	41	-	-	-	-	37
CC1(C2(O)CCCCC2)NCCc2ccccc21 (centres undefined)	.	-	-	-	-	-	.
c1cncc(-c2nc(NCc3ccco3)c3ccccc3n2)c1	-	41.1	-	-	-	-	36.8
CCOC(=O)C1(CCC(=O)OCc2ccccc2)CCCCC1=O (centres undefined)	.	.	-	.	.	.	.
CC1=Nc2cc(C(=O)N3CCCCC3)ccc2Sc2ccc(C)cc21	-	45	-	-	-	-	-
OC1CCN(c2c3c(nc4cc(-c5ccc(F)cc5)nn24)CCC3)CC1	-	44.6	-	-	-	-	-
CCOC(=O)c1c(NC(=O)COC(=O)/C=C/c2ccccc2)sc(C(=O)NC)c1C	.	-	-	-	-	-	.
N/C(=N\OC(=O)CCCc1ccccc1)c1ccc([N+](=O)[O-])cc1	-	45.8	-	-	-	-	52.3
Cc1cccc(NC(=S)NNC(=O)c2csc(C(C)C)c2)c1	-	44	-	-	-	-	-
CCn1nc(C)c(C(=O)Nc2cc(Oc3ccc(Cl)cc3)cc([N+](=O)[O-])c2)c1C	-	49.2	-	.	-	-	36.0
CN(C)c1nc(N(C)C)n(Cc2c(Cl)cccc2Cl)n1	-	-	-	-	-	-	.
CNc1ccc(Oc2nc([N+](=O)[O-])nn2C)cc1	-	-	-	-	-	-	.
Cc1ccc(C(=O)Oc2ccc(Cl)c3cccnc23)cc1[N+](=O)[O-]	51	41	-	-	-	-	-
CC(=O)n1cc(CO)c2ccccc21	-	-	-	-	-	-	.
C=CCSc1nc(N(CC)CC)c2sccc2n1	-	43.6	-	-	-	-	-
CCc1ccc2c(CN3CCN(S(=O)(=O)c4cccs4)CC3)cc(=O)oc2c1	-	41	-	-	-	-	-
COc1ccc(OC)c(NC(=O)Cc2coc3ccc(C)cc23)c1	-	-	-	-	-	-	.
CCCCN=c1scc(-c2ccc3c(c2)NC(=O)CO3)n1N=C1CCCC1	-	44	-	.	-	-	-
c1ccc2c(c1)ccc1nnc(SCc3ccc4c(c3)OCCO4)n12	-	45.2	-	-	-	-	29.5

Screening data deposited in PubChem by several laboratories.
